Laboratory results from PubChem BioAssay (NCI).
Compounds without any hit were thinned out: in the full panel of roughly 79,000, 15% have a hit. Active and inactive are the calls of the source. Rule as the data show it: active = growth inhibition above about 70%; inactive = the rest.

What was measured:
[1] = NCI Yeast Anticancer Drug Screen. Data for the rad52 strain (AID 147);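 also: 0% = growth of vehicle-treated control cultures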; conditions: S. cerevisiae rad52 mutant growth inhibition, stronger effect = higher value
Procedure, shortened: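 Here a repair-compromised yeast strain receives each compound; its growth is then quantified and normalised to vehicle-only controls.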

[2] = NCI Yeast Anticancer Drug Screen. Data for the wt1 strain (AID 149);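 also: 0% = growth of vehicle-treated wt1 cultures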; conditions: S. cerevisiae wt1 strain (SPY 50644) growth inhibition, stronger effect = higher value
Procedure, shortened: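 Readout: yeast growth inhibition, normalised to vehicle controls, in the wt1 strain exposed to test compounds.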

[3] = NCI Yeast Anticancer Drug Screen. Data for the rad50EPP+ strain (AID 151);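 also: 0% = growth of vehicle-treated control cultures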; conditions: S. cerevisiae rad50 mutant strain, stronger effect = higher value
Procedure, shortened: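 Read-out is yeast growth inhibition relative to vehicle; cells used were the rad50EPP+ strain.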

[4] = NCI Yeast Anticancer Drug Screen. Data for the mgt1 strain (AID 153); conditions: S. cerevisiae mgt1 mutant growth inhibition, stronger effect = higher value
Procedure, shortened: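 Measured: inhibition of mgt1 yeast growth by compound, normalized to vehicle-treated cultures.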

[5] = NCI Yeast Anticancer Drug Screen. Data for the rad50 strain (AID 155);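 also: 0% = growth of vehicle-only cultures of the same strain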; conditions: S. cerevisiae rad50 strain growth inhibition, stronger effect = higher value
Procedure, shortened: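 Compounds were tested on a yeast strain with an engineered DNA damage repair alteration; the reported value is growth inhibition normalised to vehicle treatment.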

[6] = NCI Yeast Anticancer Drug Screen. Data for the mec2-1 strain (AID 157); conditions: S. cerevisiae mec2-1 strain, stronger effect = higher value
Procedure, shortened: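 Using mec2-1 yeast: add compound, measure growth, express inhibition versus vehicle-treated cultures.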

[7] = NCI Yeast Anticancer Drug Screen. Data for the rad14 strain (AID 159);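 also: 0% = growth of vehicle-treated control cultures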; conditions: S. cerevisiae rad14 strain growth inhibition, stronger effect = higher value
Procedure, shortened: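 Compound-treated yeast with a defined DNA-repair lesion; growth inhibition normalised to vehicle-treated cultures.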

[8] = NCI Yeast Anticancer Drug Screen. Data for the sgs1 mgt1 strain (AID 161);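 also: 0% = growth of cultures given vehicle only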; conditions: S. cerevisiae sgs1 mgt1 strain, stronger effect = higher value
Procedure, shortened: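 Growth of a repair-deficient yeast mutant was monitored after compound treatment and expressed as inhibition relative to vehicle-treated cultures.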

[9] = NCI Yeast Anticancer Drug Screen. Data for the CLN2oe strain (AID 163);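 also: 0% = growth of vehicle-only control cultures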; conditions: S. cerevisiae CLN2oe strain, stronger effect = higher value
Procedure, shortened: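 Whole-cell yeast growth assay. A strain engineered for altered cell-cycle control received compound, and inhibition relative to vehicle-treated cultures was recorded.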

[10] = NCI Yeast Anticancer Drug Screen. Data for the cln2 rad14 strain (AID 165);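 also: 0% = growth equal to vehicle treated cultures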; conditions: S. cerevisiae cln2 rad14 strain, stronger effect = higher value
Procedure, shortened: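 Yeast strain cln2 rad14, bearing defects in cell cycle control and DNA repair, serves as the test system; values reflect growth inhibition compared with vehicle.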

[11] = NCI Yeast Anticancer Drug Screen. Data for the bub3 strain (AID 167); conditions: S. cerevisiae bub3 mutant strain, stronger effect = higher value
Procedure, shortened: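 Growth of a checkpoint-deficient yeast mutant is measured after compound exposure. Values represent inhibition relative to vehicle.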

[12] = NCI Yeast Anticancer Drug Screen. Data for the wt2 strain (AID 169);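 also: 0% = growth of vehicle-treated yeast cultures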; conditions: S. cerevisiae wt2 strain growth inhibition, stronger effect = higher value
Procedure, shortened: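 Treated yeast vs. vehicle-treated yeast: growth inhibition determined.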

[13] = NCI Yeast Anticancer Drug Screen. Data for the mlh1 strain (AID 171);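 also: 0% = growth of vehicle-treated control cultures of the same strain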; conditions: S. cerevisiae mlh1 strain growth inhibition, stronger effect = higher value
Procedure, shortened: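 A yeast strain with a defined genetic lesion serves as the test organism. Cultures receive compound or vehicle, and growth is measured.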

[14] = NCI Yeast Anticancer Drug Screen. Data for the sgs1 strain (AID 173);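 also: 0% = growth of vehicle-only control cultures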; conditions: S. cerevisiae sgs1 mutant, stronger effect = higher value
Procedure, shortened: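 A genetically defined yeast mutant is incubated with the test compound, and its growth is compared to that of the same strain given vehicle.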

[15] = NCI Yeast Anticancer Drug Screen. Data for the mlh1 rad18 strain (AID 175); conditions: S. cerevisiae mlh1 rad18 strain growth inhibition, stronger effect = higher value
Procedure, shortened: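 Steps: expose repair-defective yeast to compound; measure growth; express inhibition against vehicle-treated controls.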

[16] = NCI Yeast Anticancer Drug Screen. Data for the rad18 strain (AID 177); conditions: S. cerevisiae rad18 mutant growth inhibition, stronger effect = higher value
Procedure, shortened: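 Measured value is growth inhibition of a yeast strain bearing a DNA repair alteration, referenced to vehicle-treated cells.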

[17] = at 5.0 µM (retest, dose inferred, filed as 0.5)
[18] = at 50.0 µM (retest, dose inferred, filed as 5.0)

Measured: growth inhibition

O=C(Cc1ccccc1)NN1C(=O)C(Cl)C1c1cc(Br)cc(Br)c1O (stereo not drawn)
inactive: [1]; at 1.2 µM 4% | [1]; at 3.7 µM 33% | [2]; at 1.2 µM -9% | [2]; at 3.7 µM -5% | [3]; at 1.2 µM -6% | [3]; at 3.7 µM 1% | [3]; at 11.0 µM 29% | [3]; at 33.0 µM 56% | [3]; at 100.0 µM 59% | [4]; at 1.2 µM -5% | [4]; at 3.7 µM 14% | [5]; at 1.2 µM 2% | [5]; at 3.7 µM 20% | [5]; [17] 13% | [6]; at 1.2 µM -3% | [6]; at 3.7 µM 19% | [6]; [17] 56% | [7]; at 1.2 µM -3% | [7]; at 3.7 µM -3% | [8]; [17] 61% | [9]; at 1.2 µM -6% | [9]; at 3.7 µM 18% | [10]; [17] 46% | [11]; at 1.2 µM -8% | [11]; at 3.7 µM 12% | [12]; at 1.2 µM -5% | [12]; at 3.7 µM 10% | [13]; at 1.2 µM -3% | [13]; at 3.7 µM 8% | [14]; at 1.2 µM 4% | [14]; at 3.7 µM 30% | [15]; [17] 47% | [16]; at 1.2 µM 5% | [16]; at 3.7 µM 27%
active: [1]; at 11.0 µM 92% | [1]; at 33.0 µM 93% | [1]; at 100.0 µM 88% | [2]; at 11.0 µM 73% | [2]; at 33.0 µM 94% | [2]; at 100.0 µM 89% | [4]; at 11.0 µM 94% | [4]; at 33.0 µM 95% | [4]; at 100.0 µM 91% | [5]; at 11.0 µM 81% | [5]; at 33.0 µM 91% | [5]; [18] 94% | [5]; at 50.0 µM 97% | [5]; at 100.0 µM 84% | [6]; at 11.0 µM 95% | [6]; at 33.0 µM 95% | [6]; [18] 94% | [6]; at 50.0 µM 97.3% | [6]; at 100.0 µM 92% | [7]; at 11.0 µM 85% | [7]; at 33.0 µM 93% | [7]; at 100.0 µM 92% | [8]; [18] 96% | [8]; at 50.0 µM 98% | [9]; at 11.0 µM 95% | [9]; at 33.0 µM 94% | [9]; at 100.0 µM 86% | [10]; [18] 93% | [10]; at 50.0 µM 95.2% | [11]; [17] 98% | [11]; at 11.0 µM 94% | [11]; at 33.0 µM 96% | [11]; [18] 96% | [11]; at 50.0 µM 97% | [11]; at 100.0 µM 87% | [12]; at 11.0 µM 88% | [12]; at 33.0 µM 94% | [12]; at 100.0 µM 90% | [13]; at 11.0 µM 90% | [13]; at 33.0 µM 95% | [13]; at 100.0 µM 92% | [14]; at 11.0 µM 92% | [14]; at 33.0 µM 93% | [14]; at 100.0 µM 88% | [15]; [18] 94% | [15]; at 50.0 µM 97.2% | [16]; at 11.0 µM 88% | [16]; at 33.0 µM 91% | [16]; at 100.0 µM 84%
